We go through nine compounds from PubChem BioAssay (NCI).

Test [1] can be described thus: NCI Yeast Anticancer Drug Screen. Data for the rad50 strain (AID 155).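 Further: 0% = growth of vehicle-only cultures of the same strain.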 Particulars: S. cerevisiae rad50 strain growth inhibition, stronger effect = higher value. The essentials: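 A DNA repair-deficient yeast mutant serves as the test organism; compound-induced growth inhibition is calculated against vehicle-treated cells.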
Test [2] can be described thus: NCI Yeast Anticancer Drug Screen. Data for the mec2-1 strain (AID 157). Particulars: S. cerevisiae mec2-1 strain, stronger effect = higher value. In a few lines:
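Cells of the genetically defined mec2-1 yeast strain are incubated with test compound. Inhibition of growth is calculated against vehicle-treated controls.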

Test [3] is described as follows: NCI Yeast Anticancer Drug Screen. Data for the sgs1 mgt1 strain (AID 161).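 Further: 0% = growth of cultures given vehicle only.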 The conditions noted are these: S. cerevisiae sgs1 mgt1 strain, stronger effect = higher value. The essentials: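 Inhibition of yeast growth, normalised to vehicle-treated controls, is reported for a strain bearing genetic alterations in DNA damage repair.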
Test [4] is described as follows: NCI Yeast Anticancer Drug Screen. Data for the cln2 rad14 strain (AID 165).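 Further: 0% = growth equal to vehicle treated cultures.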 The conditions noted are these: S. cerevisiae cln2 rad14 strain, stronger effect = higher value. In a few lines:
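The screen exposed genetically defined yeast (cln2 rad14) to test compounds and scored growth inhibition relative to vehicle-treated controls.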

Test [5] can be described thus: NCI Yeast Anticancer Drug Screen. Data for the bub3 strain (AID 167). The conditions noted are these: S. cerevisiae bub3 mutant strain, stronger effect = higher value. In a few lines: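 Inhibition values come from growth of compound-treated mutant yeast normalised to vehicle-treated controls.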
Test [6] in a line: NCI Yeast Anticancer Drug Screen. Data for the mlh1 rad18 strain (AID 175). Particulars: S. cerevisiae mlh1 rad18 strain growth inhibition, stronger effect = higher value. The essentials:
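Compound-treated yeast growth, normalised to vehicle controls. Strain bears defined DNA repair mutations.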

Setting [7] is: at 5.0 µM (retest, dose inferred, filed as 0.5).
The mark [8] stands for this setting: at 50.0 µM (retest, dose inferred, filed as 5.0).

This is part of a sample that, as a whole, favours compounds with a hit. Of some 79,000 tested, about 15% had one in any assay. Values without a mark were called inactive. The source made the active and inactive calls. No stated cut-off is given here; in the data, active means growth inhibition above about 70%; inactive means the rest. Where a SMILES comes first, the peptide text is derived from it. The star is where a group is joined. Trt = c1ccc(C(c2ccccc2)(c2ccccc2)*)cc1; Cbz = O=C(OCc1ccccc1)*

With `C/C(Cl)=N\OC(=O)Nc1ccc(C)cc1`, the growth inhibition in test [1] (setting [7]) was 4%; in test [1] (setting [8]), 99% (active); in test [1] (at 50.0 µM), 55.6%; in test [2] (setting [7]), -2%; in test [2] (setting [8]), 99% (active); in test [2] (at 50.0 µM) it was 79.5% (active). The growth inhibition was -26% in test [3] (setting [7]); 91% (active) in test [3] (setting [8]); 74.5% (active) in test [3] (at 50.0 µM); 4% in test [4] (setting [7]); 86% (active) in test [4] (setting [8]); 53.6% in test [4] (at 50.0 µM). Moreover, the growth inhibition in test [5] (setting [7]) was 11%; in test [5] (setting [8]) it was 98% (active); in test [5] (at 50.0 µM), 74% (active); in test [6] (setting [7]), -3%; in test [6] (setting [8]) it was 96% (active); in test [6] (at 50.0 µM) it was 60.4%.
Regarding `C/C(=N\NC(=S)N(C)C1CCCCC1)c1ccc2ccccc2n1`, the growth inhibition in test [1] (setting [7]) was 18%; in test [1] (setting [8]), 88% (active); in test [1] (at 50.0 µM), 83.2% (active); in test [2] (setting [7]) it was 28%; in test [2] (setting [8]), 97% (active); in test [2] (at 50.0 µM), 80.2% (active). Further, the growth inhibition is 28% in test [3] (setting [7]); 93% (active) in test [3] (setting [8]); 81.8% (active) in test [3] (at 50.0 µM); 33% in test [4] (setting [7]); 88% (active) in test [4] (setting [8]); 84% (active) in test [4] (at 50.0 µM). Besides, the growth inhibition was 33% in test [5] (setting [7]); 96% (active) in test [5] (setting [8]); 76.9% (active) in test [5] (at 50.0 µM); 19% in test [6] (setting [7]); 97% (active) in test [6] (setting [8]); 89.2% (active) in test [6] (at 50.0 µM).
On to `CCCCCCCCCCCCCC(=O)OCC[N+](C)(C)C`, for which the growth inhibition in test [1] (setting [7]) is 26%; in test [1] (setting [8]) it was 98% (active); in test [1] (at 50.0 µM), 90.2% (active); in test [2] (setting [7]), 27%; in test [2] (setting [8]) it was 99% (active); in test [2] (at 50.0 µM), 92.5% (active). The growth inhibition in test [3] (setting [7]) was 41%; in test [3] (setting [8]), 99% (active); in test [3] (at 50.0 µM) it was 92.9% (active); in test [4] (setting [7]) it was 32%; in test [4] (setting [8]), 98% (active); in test [4] (at 50.0 µM), 88.8% (active). Also, the growth inhibition in test [5] (setting [7]) is 40%; in test [5] (setting [8]), 99% (active); in test [5] (at 50.0 µM) it was 91.5% (active); in test [6] (setting [7]), 34%; in test [6] (setting [8]), 98% (active); in test [6] (at 50.0 µM), 90.5% (active).
With `S=C1Nc2cnc3ccccc3c2SC1c1ccccc1` (configuration not stated), the growth inhibition in test [1] (setting [7]) was -5%; in test [1] (setting [8]), 98% (active); in test [1] (at 50.0 µM) it was 87% (active); in test [2] (setting [7]), 7%; in test [2] (setting [8]) it was 98% (active); in test [2] (at 50.0 µM), 92% (active). For the same compound, the growth inhibition in test [3] (setting [7]) is -15%; in test [3] (setting [8]), 98% (active); in test [3] (at 50.0 µM) it was 87.8% (active); in test [4] (setting [7]), -9%; in test [4] (setting [8]), 98% (active); in test [4] (at 50.0 µM) it was 90.3% (active). Further, the growth inhibition in test [5] (setting [7]) was -8%; in test [5] (setting [8]), 98% (active); in test [5] (at 50.0 µM) it was 90.8% (active); in test [6] (setting [7]) it was 4%; in test [6] (setting [8]) it was 98% (active); in test [6] (at 50.0 µM), 85.3% (active).
Turning to `CN(C)c1ccc(N=Nc2cccc3ccccc23)cc1`, the growth inhibition in test [1] (setting [7]) is 8%; in test [1] (setting [8]) it was 75% (active); in test [1] (at 50.0 µM) it was 34%; in test [2] (setting [7]), 3%; in test [2] (setting [8]), 89% (active); in test [2] (at 50.0 µM), 0.15%. The growth inhibition in test [3] (setting [7]) is 10%; in test [3] (setting [8]) it was 85% (active); in test [3] (at 50.0 µM) it was 4.3%; in test [4] (setting [7]), 1%; in test [4] (setting [8]), 51%; in test [4] (at 50.0 µM) it was 50.2%. Moreover, the growth inhibition was -5% in test [5] (setting [7]); 88% (active) in test [5] (setting [8]); -5.65% in test [5] (at 50.0 µM); -6% in test [6] (setting [7]); 42% in test [6] (setting [8]); 12.5% in test [6] (at 50.0 µM).
Consider `OCc1ccccc1CC(O)(c1ccccc1)c1ccccc1`, for which the growth inhibition in test [1] (setting [7]) was -7%; in test [1] (setting [8]), 92% (active); in test [1] (at 50.0 µM) it was 97.8% (active); in test [2] (setting [7]), -8%; in test [2] (setting [8]), 87% (active); in test [2] (at 50.0 µM), 97.3% (active). Also, the growth inhibition in test [3] (setting [7]) was -7%; in test [3] (setting [8]), 94% (active); in test [3] (at 50.0 µM), 95.8% (active); in test [4] (setting [7]) it was -3%; in test [4] (setting [8]) it was 70% (active); in test [4] (at 50.0 µM), 75.5% (active). Moreover, the growth inhibition in test [5] (setting [7]) is -19%; in test [5] (setting [8]), 11%; in test [5] (at 50.0 µM) it was 88.5% (active); in test [6] (setting [7]), -20%; in test [6] (setting [8]), 90% (active); in test [6] (at 50.0 µM) it was 94.4% (active).
Turning to `CNC(=O)OC(C)CN1c2ccccc2Sc2ccc(Cl)cc21` (configuration not stated), the growth inhibition in test [1] (setting [7]) is 12%; in test [1] (setting [8]), 97% (active); in test [1] (at 50.0 µM) it was 89.1% (active); in test [2] (setting [7]), -11%; in test [2] (setting [8]) it was 99% (active); in test [2] (at 50.0 µM) it was 84.5% (active). Further, the growth inhibition is 2% in test [3] (setting [7]); 45% in test [3] (setting [8]); 90.9% (active) in test [3] (at 50.0 µM); 19% in test [4] (setting [7]); 98% (active) in test [4] (setting [8]); 86.5% (active) in test [4] (at 50.0 µM). Also, the growth inhibition was 26% in test [5] (setting [7]); 98% (active) in test [5] (setting [8]); 88.3% (active) in test [5] (at 50.0 µM); 19% in test [6] (setting [7]); 98% (active) in test [6] (setting [8]); 88.2% (active) in test [6] (at 50.0 µM).
Take `Cc1ccc(NS(=O)(=O)c2ccc(C)cc2)cc1`: the growth inhibition in test [1] (setting [7]) was -7%; in test [1] (setting [8]), 92% (active); in test [1] (at 50.0 µM) it was 37.6%; in test [2] (setting [7]), -8%; in test [2] (setting [8]) it was 92% (active); in test [2] (at 50.0 µM) it was 14.1%. The growth inhibition is -11% in test [3] (setting [7]); 92% (active) in test [3] (setting [8]); 26.8% in test [3] (at 50.0 µM); -6% in test [4] (setting [7]); 68% in test [4] (setting [8]); 22.4% in test [4] (at 50.0 µM). Moreover, the growth inhibition in test [5] (setting [7]) is -6%; in test [5] (setting [8]), 90% (active); in test [5] (at 50.0 µM) it was 28.6%; in test [6] (setting [7]), -4%; in test [6] (setting [8]), 86% (active); in test [6] (at 50.0 µM), 47.1%.
On to `COC(=O)C(CSC(c1ccccc1)(c1ccccc1)c1ccccc1)NC(=O)C(CC(N)=O)NC(=O)OCc1ccccc1` (stereo not drawn) (Cbz-Asn-Cys(Trt)-OMe; configuration not given here), for which the growth inhibition in test [1] (setting [7]) is 32%; in test [1] (setting [8]) it was 84% (active); in test [1] (at 50.0 µM), 73.5% (active); in test [2] (setting [7]), 13%; in test [2] (setting [8]), 89% (active); in test [2] (at 50.0 µM), 68.2%. In addition, the growth inhibition in test [3] (setting [7]) is 17%; in test [3] (setting [8]) it was 94% (active); in test [3] (at 50.0 µM), 72.5% (active); in test [4] (setting [7]), 27%; in test [4] (setting [8]), 94% (active); in test [4] (at 50.0 µM), 72% (active). The growth inhibition in test [5] (setting [7]) is 15%; in test [5] (setting [8]), 94% (active); in test [5] (at 50.0 µM), 68.8%; in test [6] (setting [7]) it was 27%; in test [6] (setting [8]), 88% (active); in test [6] (at 50.0 µM), 68.9%.
